Inconclusive results are not listed. A number with no mark means an inactive call. Calls come from the whole dose curve.
% is set by controls: 0 for no effect and ±100 for the full control effect.

The nature of the experiment: qHTS assay to identify small molecule agonists of H2AX - cell viability counter screen (AID 1224847). Note: top concentration of the series differs between compounds; nearly all actives have a fitted effect of over 30% in size. To be noted: CHO-K1 viability, CellTiter-Glo luminescence, 3 h; series mostly up to 154 µM; activity change, negative = cytotoxicity: at the top concentration. The source says: National Center for Advancing Translational Sciences [NCATS]
NIH Chemical Genomics Center [NCGC]
U.S. Environmental Protection Agency [EPA]
National Institutes of Environmental Health Sciences [NIEHS]
National Toxicology Program [NTP]
U.S. Food and Drug Administration [FDA]
HTRF phospho-H2AX (Ser139) assay (Cisbio Bioassays, US) enables the quantitative detection of the histone variant H2AX when phosphorylated on serine 139. When double-stranded DNA breaks, either by ionizing radiation or endogenous physiological processes, H2AX becomes phosphorylated at Ser139. This phospho-Ser139 serves as a sensitive biomarker for the detection of such breaks, localizing the site of DNA repair. So, HTRF phospho-H2AX Ser139 is a pertinent assay to study genome stability, the cell cycle, DNA repair, and it serves as a biomarker for cancer, and to understand aging. Wild type CHO-K1 cells were used to identify the inducers of Phospho-H2AX Ser 139 from the Tox21 compound collections. Also cytotoxicity of the Tox21 10K compound library against the CHO-K1 cell line was tested by measuring the cell viability using CellTiter-Glo assay (Promega, Madison, WI).
Tox21 Assay Protocol Summary:
The CHO-K1 cells suspended in culture medium containing 10% FBS were dispensed at 1000 cells/ 3 ul/well in 1536-well white wall/solid bottom plates (Greiner Bio-One North America, NC) using a Multidrop Combi (Thermo Fisher Scientific Inc., Waltham, MA). After the assay plates were incubated at 37C overnight, 23 nl of compounds at 15 concentrations (from 5-48 columns) or positive control (from 1 to 4 columns) were transferred to the assay plates using a Pintool station (Wako, San Diego, CA) into each well resulting in a final DMSO concentration of 0.76%. After 3hr incubation at 37C, 3 uL/well CellTiter-Glo luminescent cell viability reagent (Promega Corporation, Madison, WI) was added using a Flying Reagent Dispenser (FRD) (Aurora Discovery, CA). After incubation at room temperature for 30 min, the luminescence intensity was read using a ViewLux plate reader (PerkinElmer, Waltham, MA).
`CC(C)(C)C(=O)c1ccccc1`: the “activity change, negative = cytotoxicity” value was 4.07%.

Consider `Cc1coc2ccccc2c1=O`, for which the “activity change, negative = cytotoxicity” value was 0.506% [at 70.9 µM].

For the molecule `O=C(c1ccccc1O)c1ccccc1O`, the “activity change, negative = cytotoxicity” value is -9.7%.

With `CNCC(O)c1ccc(O)c(O)c1` (stereo not given), the “activity change, negative = cytotoxicity” value was -7.61% [at 70.9 µM].

As to `O=[N+]([O-])c1ccc(/C=N\O)o1`, the “activity change, negative = cytotoxicity” value is 4% [at 70.9 µM].

`CN1CCC(=C2c3ccccc3CCc3cccnc32)CC1`: the “activity change, negative = cytotoxicity” value was 1.43% [at 70.9 µM].

Regarding `CCOC(=O)C1=NOC(c2ccccc2)(c2ccccc2)C1`, the “activity change, negative = cytotoxicity” value was -11.2%.

As to `CO[C@@]1(NC(=O)C(C(=O)O)c2ccc(O)cc2)C(=O)N2C(C(=O)O)=C(CSc3nnnn3C)CO[C@@H]21` (stereo not given in full), the “activity change, negative = cytotoxicity” value is -0.827% [at 70.9 µM].

Consider `CC(C(=O)O)c1cccc(Oc2ccccc2)c1` (stereo not given), for which the “activity change, negative = cytotoxicity” value was 1.36% [at 70.9 µM].

Consider `CCCCc1nc(Cl)c(CO)n1Cc1ccc(-c2ccccc2-c2nn[nH]n2)cc1`, for which the “activity change, negative = cytotoxicity” value was 0.0984% [at 70.9 µM].

Regarding `c1ccc2sc(SN3CCOCC3)nc2c1`, the “activity change, negative = cytotoxicity” value is 0.0684% [at 70.9 µM].

Turning to `CCN1C=CN(C)C1C` (stereo not given), the “activity change, negative = cytotoxicity” value is -2.76%.

For `C=C(C)C(=O)OCC(O)CO` (stereo not given), the “activity change, negative = cytotoxicity” value was -1.2% [at 70.9 µM].

In the case of `c1ccc(Cc2ccccc2)cc1`, the “activity change, negative = cytotoxicity” value was 3.01%.

Take `CN(C)[C@@H]1C(=O)C(C(=O)NCN2CCCC2)=C(O)[C@@]2(O)C(=O)C3=C(O)c4c(O)cccc4[C@@](C)(O)C3C[C@@H]12` (stereo not given in full): the “activity change, negative = cytotoxicity” value is -0.482% [at 70.9 µM].

Consider `O=S(=O)(O)c1cc(O)c(O)c(S(=O)(=O)O)c1`, for which the “activity change, negative = cytotoxicity” value is -0.899%.

Regarding `CN(C)CCN(C)CCN(C)C`, the “activity change, negative = cytotoxicity” value was -1.85%.

As to `O=S(=O)(O)c1cccc2c(S(=O)(=O)O)cccc12`, the “activity change, negative = cytotoxicity” value is 1.55%.

In the case of `CO[C@@]1(NC(=O)CSC[C@@H](N)C(=O)O)C(=O)N2C(C(=O)O)=C(CSc3nnnn3C)CS[C@@H]21`, the “activity change, negative = cytotoxicity” value is 5.94% [at 70.9 µM].

Turning to `CC(C)(C)C(=O)Oc1ccc(S(=O)(=O)Nc2ccccc2C(=O)NCC(=O)O)cc1`, the “activity change, negative = cytotoxicity” value was 3.61% [at 70.9 µM].

On to `Cc1ccc(C(=O)c2ccc(CC(=O)O)n2C)cc1`, for which the “activity change, negative = cytotoxicity” value was 0.904% [at 70.9 µM].

`O=C1NC(=O)C2CC=CCC12` (stereo not given): the “activity change, negative = cytotoxicity” value was 4.55%.

For `OCCCCCO`, the “activity change, negative = cytotoxicity” value is -3.16%.

With `O=C(CO)[C@@H](O)[C@H](O)[C@@H](O)CO`, the “activity change, negative = cytotoxicity” value is 0.172% [at 70.9 µM].

With `CCOC(=O)CCC(=O)OCC`, the “activity change, negative = cytotoxicity” value is 5.79%.

As for `CC(C)(C)OC(=O)c1cccc(N)c1`, the “activity change, negative = cytotoxicity” value was 1.43%.

As to `CC1=NN(c2cccc(S(=O)(=O)O)c2)C(=O)C1`, the “activity change, negative = cytotoxicity” value was 5.72%.

Turning to `Cc1ccc(-c2ccccc2C#N)cc1`, the “activity change, negative = cytotoxicity” value was 2.46% [at 70.9 µM].

As for `CC/C=C\CCOC(C)OCC` (stereo not given), the “activity change, negative = cytotoxicity” value was -1.98% [at 70.9 µM].

As to `Nc1ccn([C@@H]2O[C@H](CO)[C@@H](O)C2(F)F)c(=O)n1`, the “activity change, negative = cytotoxicity” value is 0.0571% [at 70.9 µM].

For the molecule `O=C(O)c1cc(C(=O)O)cc(C(=O)O)c1`, the “activity change, negative = cytotoxicity” value is -0.806%.

For `CC(=O)c1ccc2ccccc2c1`, the “activity change, negative = cytotoxicity” value is -3.44%.

On to `CCC(C)(CCCC(C)C)OC(C)=O` (stereo not given), for which the “activity change, negative = cytotoxicity” value was -5.9%.

As to `Cc1ccnc(NS(=O)(=O)c2ccc(N)cc2)n1`, the “activity change, negative = cytotoxicity” value is 5.27% [at 70.9 µM].

Turning to `COc1c(N2CCNC(C)C2)c(F)cc2c(=O)c(C(=O)O)cn(C3CC3)c12` (stereo not given), the “activity change, negative = cytotoxicity” value is -0.773% [at 70.9 µM].

With `CCCCCCCCCCCCSC`, the “activity change, negative = cytotoxicity” value is 1.24%.

Take `CCC(C(=O)NC(=O)NC(C)=O)c1ccccc1` (stereo not given): the “activity change, negative = cytotoxicity” value is 1.82% [at 70.9 µM].

Turning to `C[C@@H]1C[C@H]2[C@@H]3C[C@H](F)C4=CC(=O)C(Cl)=C[C@]4(C)[C@@]3(F)[C@@H](O)C[C@]2(C)[C@@]1(O)C(=O)CO`, the “activity change, negative = cytotoxicity” value is 0.184% [at 70.9 µM].

For the molecule `CCCCCC(=O)OCCc1ccccc1`, the “activity change, negative = cytotoxicity” value was 1.08%.

Consider `CCCCCCCCCC[N+](C)(C)[O-]`, for which the “activity change, negative = cytotoxicity” value was 1.4%.

The values are drawn from PubChem BioAssay (Tox21).
